High-throughput results: PubChem, several laboratories
GDH-TPI counter-1: GDH-TPI coupling enzyme inhibitors, primary screen, artefact control for M. tuberculosis FBA inhibitor project, biochemical, absorbance, full deck | inhibition, % at 4.8 µM | actives 1.2% (n = 360,000) | GDH-TPI coupled enzyme counterscreen, NADH absorbance | AID 588335, 2011; in the data active = inhibition above about 30%
Rv3671c inh: Rv3671c serine protease inhibitors, primary screen, biochemical, fluorescence polarization, M. tuberculosis H37Rv; inhibition, % at 5.96 µM; actives 0.048% (n = 320,000); AID 2606, 2010; in the data active = inhibition above about 38%;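 note: extracellular domain of Rv3671c used as enzyme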
Mtb betalactam: beta-lactam sensitization of Mtb H37Rv, H37Rv | M. tuberculosis H37Rv growth with meropenem, percent inhibition | inhibition, % at 25 µM | actives 0.27% (n = 330,000); call rule not given here;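 note: growth measured after seven days incubation then overnight dye step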
Mtb UGM inh: M. tuberculosis UGM enzyme inhibitors, primary screen, biochemical, fluorescence polarization, single point; AID 504406, 2011; actives 0.06% (n = 320,000); purified UGM, fluorescence polarization probe displacement; inhibition, % at 10 µM; UDP-galactopyranose mutase (Mycobacterium tuberculosis (strain ATCC 25618 / H37Rv)), …; in the data active = inhibition above about 10%, passing the limit was not always enough
Target sequence (P9WIQ1 whole entry, looked up): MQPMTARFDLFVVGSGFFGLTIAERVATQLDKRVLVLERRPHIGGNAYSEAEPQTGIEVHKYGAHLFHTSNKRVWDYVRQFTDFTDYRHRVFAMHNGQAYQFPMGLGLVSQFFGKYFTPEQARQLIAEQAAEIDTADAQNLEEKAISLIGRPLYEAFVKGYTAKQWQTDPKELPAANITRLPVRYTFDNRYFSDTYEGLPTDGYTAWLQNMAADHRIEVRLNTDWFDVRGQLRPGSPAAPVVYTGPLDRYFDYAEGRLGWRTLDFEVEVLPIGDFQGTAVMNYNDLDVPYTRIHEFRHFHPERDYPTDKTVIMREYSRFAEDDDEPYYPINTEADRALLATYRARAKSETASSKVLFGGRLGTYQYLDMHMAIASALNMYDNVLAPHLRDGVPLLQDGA
RecA intein inh: Mtb RecA intein splicing inhibitors, primary screen, biochemical, fluorescence, HTS; inhibition, % (concentration not given with the values); cell-free RecA intein splicing; Protein RecA (Mycobacterium tuberculosis (strain ATCC 25618 / H37Rv)), P9WHJ3; AID 2221, 2009; actives 0.75% (n = 290,000); in the data active = inhibition above about 30%
Mtb FBA inh: Mtb FBA enzyme inhibitors, primary screen, biochemical, fluorescence, strain H37Rv | inhibition, % at 1 µM | actives 2.3% (n = 360,000) | purified M. tuberculosis FBA, fluorescence read-out
Target sequence (P9WQA3 whole entry, looked up): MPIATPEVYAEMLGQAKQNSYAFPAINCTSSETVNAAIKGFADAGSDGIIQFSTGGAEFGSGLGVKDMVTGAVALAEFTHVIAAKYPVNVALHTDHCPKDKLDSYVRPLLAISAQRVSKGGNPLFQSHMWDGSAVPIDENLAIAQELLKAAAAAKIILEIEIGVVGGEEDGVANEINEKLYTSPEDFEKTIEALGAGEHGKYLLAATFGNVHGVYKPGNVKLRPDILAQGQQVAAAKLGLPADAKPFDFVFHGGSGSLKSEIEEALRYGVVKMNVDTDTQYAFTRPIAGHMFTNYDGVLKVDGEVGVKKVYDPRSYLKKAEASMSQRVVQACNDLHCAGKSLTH
Mtb FBA inh conf: M. tuberculosis aldolase blockers, biochemical, fluorescence, strain H37Rv, confirmation. purified M. tuberculosis FBA, fluorescence read-out. inhibition, % at 1 µM. actives 78% (n = 5,600). shares compounds with Mtb FBA inh
GDH-TPI counter-2: GDH-TPI coupling enzyme inhibitors, artefact control for M. tuberculosis FBA inhibitor project, biochemical, fluorescence, high throughput; actives 81% (n = 5,600); shares compounds with Mtb FBA inh; inhibition, % at 1 µM; GDH-TPI coupled enzyme counterscreen; AID 652141, 2013; in the data active = inhibition above about 10%
GDH-TPI DR: GDH-TPI coupling enzyme inhibitors, dose response, artefact control for M. tuberculosis FBA inhibitor project, biochemical, fluorescence, IC50. shares compounds with Mtb FBA inh. GDH-TPI coupled enzyme assay, artifact counterscreen. IC50, µM. actives 79% (n = 170); call rule not given here
Large screens that a line does not name were inactive (follow-up assays come after a bar, where shown). Only some compounds are listed: those with a hit (about 4% of all), similar ones and a draw of the others. Cut-off read from the data, not from the text of the source, unless noted: active = inhibition above about 27%; inactive = the rest.

CCN(CC)CCN1C2=C(C(=O)CC(C)(C)C2)C(c2cccc(F)c2)C2=C1CC(C)(C)CC2=O	Mtb FBA inh 83.0 | Mtb FBA inh conf active | GDH-TPI counter-2 199.9
Cc1c(C(=O)NCCCN2CCCCC2)oc2ccc3c(c12)C(O)CC1(CCCCC1)O3 (centres undefined)	none
CSc1ccc(/C=C/C(=O)OCC(=O)NC2CC2)cc1	Mtb FBA inh 46.5 (no result: RecA intein inh) | Mtb FBA inh conf 95.1 | GDH-TPI counter-2 67.6
CCc1ccccc1NC(=S)N(CCc1ccncc1)C(C)C	none
Nc1c(C(=O)NCCN2CCOCC2)c2nc3ccccc3nc2n1CCc1ccccc1	Mtb FBA inh 94 | Mtb FBA inh conf 46 | GDH-TPI counter-2 34
O=C(NC(=S)NCCC1=CCCCC1)c1cccnc1	none (no result: RecA intein inh)
COc1cccc(CN2CCN(C(=O)c3cc(-c4ccncc4)nc4ccc(C)cc34)CC2)c1	none
CCOC(=O)Nc1c2ccccc2nc2ccccc12	Mtb FBA inh 95 | Mtb FBA inh conf 114 | GDH-TPI counter-2 77
CC1Cc2ccccc2N1CC(=O)Nc1cc(S(=O)(=O)N2CCOCC2)ccc1Cl (centres undefined)	none (no result: Rv3671c inh, Mtb betalactam, Mtb UGM inh, RecA intein inh)
CC(=O)NC(Cc1ccc(C)cc1)C(=O)NC1CCN(S(=O)(=O)c2ccccc2)CC1 (centres undefined)	none
Cc1c(NC(=O)COc2ccc3ccc(=O)oc3c2)c(=O)n(-c2ccccc2)n1C	Mtb FBA inh 79 | Mtb FBA inh conf 64 | GDH-TPI counter-2 57
COc1ccc(CNC(=O)c2cc(=O)c3cc(C)ccc3o2)cc1	none
Brc1c(CSc2nncn2-c2ccccc2)nc2ncccn12	Mtb FBA inh 83 | Mtb FBA inh conf 103 | GDH-TPI counter-2 75
O=C(Nc1nccs1)c1cc2c(s1)-c1ccccc1OC2	Mtb FBA inh 28 | Mtb FBA inh conf 142 | GDH-TPI counter-2 116
O=C(N/N=C/c1ccc(N2CCOCC2)cc1)c1ccccc1NS(=O)(=O)c1cccs1	GDH-TPI counter-1 37.9, Mtb FBA inh 44.5 | Mtb FBA inh conf active | GDH-TPI counter-2 active
CC(C)(C)NC(=O)C(c1ccc(O)cc1)N(Cc1ccco1)C(=O)CCC(=O)Nc1ccccn1 (centres undefined)	none
Nc1cc(N)cc(-c2nc3ccccc3[nH]2)c1	none (no result: RecA intein inh)
CC1=CC(=C2N=C(c3ccccc3)OC2=O)C=C(C)O1	none
Cc1noc(C)c1COc1ccc(C(=O)N2CCCC(C(F)(F)F)C2)cc1 (centres undefined)	none
COc1cc(F)cc(-c2ccc3c(c2)c(-c2cccs2)c(-c2cc(OC)cc(OC)c2)n3C)c1	none (no result: RecA intein inh)
COc1ccc2cc3cc(C(=O)NCCc4ccc(OC)c(OC)c4)oc3nc2c1	GDH-TPI counter-1 45, Mtb FBA inh 31 | Mtb FBA inh conf 54 | GDH-TPI counter-2 46
Cc1cc(=O)n2c(nc3ccccc32)s1	none (no result: Rv3671c inh, Mtb betalactam, Mtb UGM inh, RecA intein inh)
COc1ccc(C(=O)NNC(=S)NC(=O)/C=C/c2cccs2)cc1	none
Cc1ccc(OC(C)C(=O)N2CC(=O)Nc3ccccc32)cc1 (centres undefined)	none
Nc1nc(-c2nc3ccccc3[nH]2)cs1	none
Cc1oc(-c2ccccc2Cl)nc1CN(C)C(C)c1ccon1 (centres undefined)	none
Cc1onc(-c2ccccc2)c1C(=O)NCCCc1ccccc1	none (no result: RecA intein inh)
COCCCN(C(=O)CSCC(=O)Nc1ccc(C)cc1)c1c(N)n(Cc2ccccc2)c(=O)[nH]c1=O	none (no result: Rv3671c inh, Mtb betalactam, Mtb UGM inh, RecA intein inh)
COc1cccc(/C=N/n2c(C)nc3ccccc32)c1OC	none
CSc1ncccc1C(=O)OCC(=O)NC1CCC(C)CC1 (centres undefined)	none (no result: RecA intein inh)
O=C(NC(NC(=S)Nc1ccccc1C(=O)O)C(Cl)(Cl)Cl)c1ccco1 (centres undefined)	Mtb FBA inh 32.9 (no result: Mtb UGM inh) | Mtb FBA inh conf inactive | GDH-TPI counter-2 inactive
Cn1c(=O)n(C)c2cc(S(=O)(=O)Nc3ccccc3C(=O)O)ccc21	Mtb FBA inh 29 | Mtb FBA inh conf active | GDH-TPI counter-2 active
COCCN(C(=O)c1ccc(OCC(C)C)cc1)c1c(N)n(Cc2ccccc2)c(=O)[nH]c1=O	none
O=C(O)c1cc(S(=O)(=O)O)cc(Nc2c3ccccc3nc3ccccc23)c1O	Mtb FBA inh 43 | Mtb FBA inh conf 40 | GDH-TPI counter-2 34
COc1ccc2[nH]c(C(=O)NCCN3CCOCC3)cc2c1	Mtb FBA inh 77 | Mtb FBA inh conf 43 | GDH-TPI counter-2 35
CCOC(=O)c1[nH]c2cc(OC)c(OC)cc2c1NC(=O)C(C)N1CCN(Cc2ccccc2)CC1 (centres undefined)	Mtb FBA inh 47 | Mtb FBA inh conf active | GDH-TPI counter-2 active
COCCCNc1nc(SCc2ccccc2)nc2sc3c(c12)CCC3	Mtb FBA inh 34 (no result: Mtb betalactam) | Mtb FBA inh conf 97 | GDH-TPI counter-2 78
COc1ccc2[nH]c3c(=O)n4c(nc3c2c1)SCC4	Mtb FBA inh 49.7 | Mtb FBA inh conf inactive | GDH-TPI counter-2 inactive
COc1cc2[nH]c3c(=O)n(CCN(C(C)C)C(C)C)cnc3c2cc1OC	Mtb FBA inh 55 | Mtb FBA inh conf inactive | GDH-TPI counter-2 inactive
CCCCNc1c(-c2ccc(SC3CCCCC3)c(OC)c2)nc2ccc(C)cn12	Mtb FBA inh 50.2 (no result: RecA intein inh) | Mtb FBA inh conf active | GDH-TPI counter-2 193.2
CCCc1nc2ccc(Cl)cn2c1Cc1ccsc1	none (no result: GDH-TPI counter-1, Rv3671c inh, Mtb betalactam, Mtb UGM inh, RecA intein inh)
O=C(c1cc(Cl)cc(Cl)c1)N1CCC2CC1c1cc(N3CCCCC3)ccc12 (centres undefined)	none (no result: Rv3671c inh, Mtb betalactam, Mtb UGM inh, RecA intein inh)
CC(=O)Nc1ccc(S(=O)(=O)C(C#N)c2nc3ccccc3nc2NCCN2CCOCC2)cc1 (centres undefined)	Mtb FBA inh 56 | Mtb FBA inh conf 73 | GDH-TPI counter-2 62
Cc1cc(NC(=O)NCc2ccccc2)c(=O)n(Cc2ccc(F)cc2)c1	Mtb FBA inh 28 | Mtb FBA inh conf 98 | GDH-TPI counter-2 83
Cc1cccc[n+]1CCCCCCCCCC[n+]1ccccc1C	none
CC(=O)N1N=C(c2ccc3ccccc3c2)OC1(C)C	Mtb FBA inh 67.6 | Mtb FBA inh conf active | GDH-TPI counter-2 active
CC1Cc2ccccc2N1C(=O)Cn1cc(C(F)(F)F)ccc1=O (centres undefined)	none (no result: Rv3671c inh, Mtb betalactam, Mtb UGM inh, RecA intein inh)
Cc1cc(C)n2cc(CSC3=NCCS3)nc2n1	Mtb FBA inh 53.3 | Mtb FBA inh conf 189.9 | GDH-TPI counter-2 155.3
CCOc1ccc(C(=O)N[C@H](C(=O)Nc2ccc(S(=O)(=O)Nc3nccs3)cc2)C(C)C)cc1	none (no result: RecA intein inh)
CC1(C)Oc2ccc3ccc(=O)oc3c2[C@H](O)[C@H]1O	Mtb FBA inh 57.6 (no result: RecA intein inh) | Mtb FBA inh conf 68.9 | GDH-TPI counter-2 58.5
